Source: publication PMC7862700, “An all-to-all approach to the identification of sequence-specific readers for epigenetic DNA modifications on cytosine”

Tests used:
Experiment in all cases: DAPPL (digital affinity profiling via proximity ligation, sequencing); 10 mM Tris-HCl pH 7.5, 50 mM NaCl, 1 mM DTT, 4% glycerol, room temperature, 30 min; GST-TFs on glutathione beads, 16-mer random dsDNA library, 0.1% formaldehyde crosslink after washing; high values mean tight binding
FEV = target: T1, FEV (Homo sapiens, UniProt Q99581 1-238); details: protein: recombinant; tags: N-terminal GST; dsDNA, one strand shown
T1 sequence: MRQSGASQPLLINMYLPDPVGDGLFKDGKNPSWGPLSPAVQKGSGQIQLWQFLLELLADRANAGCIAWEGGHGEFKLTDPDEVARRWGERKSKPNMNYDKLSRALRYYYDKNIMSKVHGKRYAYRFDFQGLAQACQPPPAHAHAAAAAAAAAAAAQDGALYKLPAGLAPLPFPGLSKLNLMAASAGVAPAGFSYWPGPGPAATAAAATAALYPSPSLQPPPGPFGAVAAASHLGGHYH
Outline: (§1)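 Binding signal is each hexamer's read frequency for a factor divided by its frequency in the tag-only sample. The factors were GST-fused human transcription factors from yeast, captured on glutathione beads, DNA-barcoded and pooled with that sample. Pools were incubated with 200 nmole of a random double-stranded 16-mer DNA library in Tris/NaCl/DTT/glycerol buffer at room temperature for 30 min, then washed, crosslinked with 0.1% formaldehyde, proximity-ligated with BsaI/T4 ligase (1 h, 37 °C), PCR-amplified and sequenced on an Illumina NextSeq500.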

ETV5 = ETV5 (Homo sapiens, UniProt P41161 1-510); details: protein: recombinant; tags: N-terminal GST; dsDNA, one strand shown
Sequence of ETV5 (P41161 whole entry): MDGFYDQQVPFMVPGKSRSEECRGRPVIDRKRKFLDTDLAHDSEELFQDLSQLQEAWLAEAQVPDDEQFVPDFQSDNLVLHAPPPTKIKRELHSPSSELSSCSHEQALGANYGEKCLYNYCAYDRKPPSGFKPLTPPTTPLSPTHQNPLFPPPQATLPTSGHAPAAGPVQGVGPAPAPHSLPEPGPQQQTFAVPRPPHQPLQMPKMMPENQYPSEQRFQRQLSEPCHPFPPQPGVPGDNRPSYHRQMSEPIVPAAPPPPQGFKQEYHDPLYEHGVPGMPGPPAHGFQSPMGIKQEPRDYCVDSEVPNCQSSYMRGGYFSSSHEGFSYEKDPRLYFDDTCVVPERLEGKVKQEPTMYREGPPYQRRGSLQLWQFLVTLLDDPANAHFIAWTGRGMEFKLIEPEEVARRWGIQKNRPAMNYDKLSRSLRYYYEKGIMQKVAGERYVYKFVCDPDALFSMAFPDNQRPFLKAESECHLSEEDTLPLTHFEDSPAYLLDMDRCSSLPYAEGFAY
Outline: as §1

HSF1 = HSF1 (Homo sapiens, UniProt Q00613 1-529); details: protein: recombinant; tags: N-terminal GST; chain copies: 3; dsDNA, one strand shown
Sequence of HSF1 (Q00613 whole entry): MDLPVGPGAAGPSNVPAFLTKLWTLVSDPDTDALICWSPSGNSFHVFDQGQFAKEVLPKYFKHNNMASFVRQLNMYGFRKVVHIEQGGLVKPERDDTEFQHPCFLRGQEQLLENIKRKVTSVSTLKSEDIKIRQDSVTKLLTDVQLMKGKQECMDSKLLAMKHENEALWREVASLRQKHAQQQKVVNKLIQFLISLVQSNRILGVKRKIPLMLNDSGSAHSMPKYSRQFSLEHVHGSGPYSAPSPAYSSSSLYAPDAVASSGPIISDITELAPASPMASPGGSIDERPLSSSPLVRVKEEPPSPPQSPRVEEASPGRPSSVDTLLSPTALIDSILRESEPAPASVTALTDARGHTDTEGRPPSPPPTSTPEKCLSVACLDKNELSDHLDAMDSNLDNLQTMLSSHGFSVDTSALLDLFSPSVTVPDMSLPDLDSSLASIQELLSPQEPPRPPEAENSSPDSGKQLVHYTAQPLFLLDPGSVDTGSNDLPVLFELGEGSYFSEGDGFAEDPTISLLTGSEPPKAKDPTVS
Outline: as §1

SPIC = target: T2, SPIC (Homo sapiens, UniProt Q8N5J4 1-248); details: protein: recombinant; tags: N-terminal GST; dsDNA, one strand shown
T2 sequence: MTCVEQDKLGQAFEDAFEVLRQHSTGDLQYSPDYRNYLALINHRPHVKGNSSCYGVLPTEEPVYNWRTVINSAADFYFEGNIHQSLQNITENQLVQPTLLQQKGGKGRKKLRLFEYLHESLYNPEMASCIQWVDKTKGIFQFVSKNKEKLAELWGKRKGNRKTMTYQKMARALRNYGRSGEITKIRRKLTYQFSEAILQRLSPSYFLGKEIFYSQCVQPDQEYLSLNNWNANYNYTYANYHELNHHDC
Outline: as §1

ELF4 = ELF4 (Homo sapiens, UniProt Q99607 1-663); details: protein: recombinant; tags: N-terminal GST; dsDNA, one strand shown
Sequence of ELF4 (Q99607 whole entry): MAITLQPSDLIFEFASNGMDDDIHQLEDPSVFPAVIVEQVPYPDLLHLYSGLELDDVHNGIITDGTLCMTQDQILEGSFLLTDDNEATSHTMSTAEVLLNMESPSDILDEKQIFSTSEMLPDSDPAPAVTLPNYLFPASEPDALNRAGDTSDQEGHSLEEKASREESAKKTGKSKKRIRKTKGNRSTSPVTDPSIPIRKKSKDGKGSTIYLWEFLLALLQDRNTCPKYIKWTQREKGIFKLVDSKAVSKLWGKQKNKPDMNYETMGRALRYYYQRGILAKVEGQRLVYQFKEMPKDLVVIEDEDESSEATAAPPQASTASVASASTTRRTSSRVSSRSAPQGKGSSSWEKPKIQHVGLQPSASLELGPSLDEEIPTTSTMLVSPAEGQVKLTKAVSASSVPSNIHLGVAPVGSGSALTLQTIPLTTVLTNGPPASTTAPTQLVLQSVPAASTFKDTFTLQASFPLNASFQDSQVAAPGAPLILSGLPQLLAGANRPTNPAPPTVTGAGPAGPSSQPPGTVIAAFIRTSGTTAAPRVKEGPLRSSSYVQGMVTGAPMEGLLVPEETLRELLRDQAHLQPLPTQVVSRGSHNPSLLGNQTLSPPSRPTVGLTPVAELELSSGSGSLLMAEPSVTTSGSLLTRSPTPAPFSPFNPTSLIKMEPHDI
Outline: as §1

ELK4 = target: T3, ELK4 (Homo sapiens, UniProt P28324-2 1-405); details: protein: recombinant; tags: N-terminal GST; dsDNA, one strand shown
T3 sequence: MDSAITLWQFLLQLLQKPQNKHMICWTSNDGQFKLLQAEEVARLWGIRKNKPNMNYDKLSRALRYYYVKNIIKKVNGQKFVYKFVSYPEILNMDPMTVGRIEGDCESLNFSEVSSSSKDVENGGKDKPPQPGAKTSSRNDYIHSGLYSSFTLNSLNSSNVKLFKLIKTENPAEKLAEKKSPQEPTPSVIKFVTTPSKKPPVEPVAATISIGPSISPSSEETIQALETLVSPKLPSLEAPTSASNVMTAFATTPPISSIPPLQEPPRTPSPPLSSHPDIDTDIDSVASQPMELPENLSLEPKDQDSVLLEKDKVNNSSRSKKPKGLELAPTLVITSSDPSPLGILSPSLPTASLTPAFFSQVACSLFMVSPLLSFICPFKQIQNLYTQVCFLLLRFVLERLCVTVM
Outline: as §1

ETV2 = target: T4, ETV2 (Homo sapiens, UniProt O00321 1-342); details: protein: recombinant; tags: N-terminal GST; dsDNA, one strand shown
T4 sequence: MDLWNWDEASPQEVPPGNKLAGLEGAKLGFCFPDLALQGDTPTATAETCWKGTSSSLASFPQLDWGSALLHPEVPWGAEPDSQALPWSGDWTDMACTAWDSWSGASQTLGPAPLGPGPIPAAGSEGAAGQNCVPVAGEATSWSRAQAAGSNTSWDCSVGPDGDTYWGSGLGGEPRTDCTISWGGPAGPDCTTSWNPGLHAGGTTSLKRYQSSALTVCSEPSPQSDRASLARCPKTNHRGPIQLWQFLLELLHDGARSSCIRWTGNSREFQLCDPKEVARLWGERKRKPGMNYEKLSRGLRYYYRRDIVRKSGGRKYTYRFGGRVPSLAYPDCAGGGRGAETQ
Outline: as §1

ELF3 = target: T5, ELF3 (Homo sapiens, UniProt P78545 1-371); details: protein: recombinant; tags: N-terminal GST; dsDNA, one strand shown
T5 sequence: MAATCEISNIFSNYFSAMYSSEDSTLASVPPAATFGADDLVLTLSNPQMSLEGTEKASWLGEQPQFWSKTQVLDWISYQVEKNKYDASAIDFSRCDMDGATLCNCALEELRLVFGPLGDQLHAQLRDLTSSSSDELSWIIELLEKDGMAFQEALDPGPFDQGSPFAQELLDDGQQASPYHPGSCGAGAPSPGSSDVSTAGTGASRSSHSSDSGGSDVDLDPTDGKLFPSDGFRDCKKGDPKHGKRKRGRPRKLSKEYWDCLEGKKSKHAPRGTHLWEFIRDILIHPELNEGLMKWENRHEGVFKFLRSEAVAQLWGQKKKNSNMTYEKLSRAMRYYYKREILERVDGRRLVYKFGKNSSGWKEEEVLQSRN
Outline: as §1

CRX = CRX (Homo sapiens, UniProt O43186 1-299); details: protein: recombinant; tags: N-terminal GST; dsDNA, one strand shown
Sequence of CRX (O43186 whole entry): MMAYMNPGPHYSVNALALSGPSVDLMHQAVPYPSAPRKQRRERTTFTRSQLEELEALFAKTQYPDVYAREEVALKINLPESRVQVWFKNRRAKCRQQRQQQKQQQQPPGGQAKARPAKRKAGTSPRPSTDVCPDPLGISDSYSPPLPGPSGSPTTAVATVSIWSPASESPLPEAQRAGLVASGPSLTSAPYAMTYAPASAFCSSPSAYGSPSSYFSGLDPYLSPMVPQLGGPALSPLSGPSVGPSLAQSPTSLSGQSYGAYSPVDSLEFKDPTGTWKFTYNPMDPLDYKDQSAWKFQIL
Outline: as §1

ETV1 = ETV1 (Homo sapiens, UniProt P50549 1-477); details: protein: recombinant; tags: N-terminal GST; dsDNA, one strand shown
Sequence of ETV1 (P50549 whole entry): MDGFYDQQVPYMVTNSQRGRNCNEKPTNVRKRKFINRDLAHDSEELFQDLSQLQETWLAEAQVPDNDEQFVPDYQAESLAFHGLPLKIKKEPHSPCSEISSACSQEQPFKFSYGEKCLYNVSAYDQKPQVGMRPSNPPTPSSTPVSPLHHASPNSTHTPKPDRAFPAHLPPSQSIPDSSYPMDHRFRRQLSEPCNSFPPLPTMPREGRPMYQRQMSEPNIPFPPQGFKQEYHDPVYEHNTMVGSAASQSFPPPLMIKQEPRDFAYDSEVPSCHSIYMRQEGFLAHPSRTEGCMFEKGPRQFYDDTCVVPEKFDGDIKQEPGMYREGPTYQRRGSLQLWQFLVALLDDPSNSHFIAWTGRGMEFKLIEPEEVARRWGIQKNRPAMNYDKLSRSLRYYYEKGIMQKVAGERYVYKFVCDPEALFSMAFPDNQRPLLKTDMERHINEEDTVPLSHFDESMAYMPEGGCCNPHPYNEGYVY
Outline: as §1

ERF = target: T6, ERF (Homo sapiens, UniProt P50548 1-548); details: protein: recombinant; tags: N-terminal GST; dsDNA, one strand shown
T6 sequence: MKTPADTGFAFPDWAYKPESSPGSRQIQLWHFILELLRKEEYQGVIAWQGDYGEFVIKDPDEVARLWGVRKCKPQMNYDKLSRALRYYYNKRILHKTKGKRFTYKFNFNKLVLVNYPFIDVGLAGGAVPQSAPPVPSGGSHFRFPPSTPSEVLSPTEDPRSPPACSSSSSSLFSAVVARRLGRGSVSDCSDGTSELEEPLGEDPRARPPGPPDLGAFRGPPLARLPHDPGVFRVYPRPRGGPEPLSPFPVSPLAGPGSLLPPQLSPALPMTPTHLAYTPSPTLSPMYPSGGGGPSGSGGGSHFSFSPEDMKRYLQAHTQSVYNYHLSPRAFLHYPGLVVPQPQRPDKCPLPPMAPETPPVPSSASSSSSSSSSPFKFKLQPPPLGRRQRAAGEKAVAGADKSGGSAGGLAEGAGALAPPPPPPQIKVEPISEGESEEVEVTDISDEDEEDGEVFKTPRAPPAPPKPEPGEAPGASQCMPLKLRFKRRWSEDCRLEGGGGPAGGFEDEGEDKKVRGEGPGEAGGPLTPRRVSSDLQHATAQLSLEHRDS
Outline: as §1

ETV3L = target: T7, ETV3L (Homo sapiens, UniProt Q6ZN32 1-361); details: protein: recombinant; tags: N-terminal GST; dsDNA, one strand shown
T7 sequence: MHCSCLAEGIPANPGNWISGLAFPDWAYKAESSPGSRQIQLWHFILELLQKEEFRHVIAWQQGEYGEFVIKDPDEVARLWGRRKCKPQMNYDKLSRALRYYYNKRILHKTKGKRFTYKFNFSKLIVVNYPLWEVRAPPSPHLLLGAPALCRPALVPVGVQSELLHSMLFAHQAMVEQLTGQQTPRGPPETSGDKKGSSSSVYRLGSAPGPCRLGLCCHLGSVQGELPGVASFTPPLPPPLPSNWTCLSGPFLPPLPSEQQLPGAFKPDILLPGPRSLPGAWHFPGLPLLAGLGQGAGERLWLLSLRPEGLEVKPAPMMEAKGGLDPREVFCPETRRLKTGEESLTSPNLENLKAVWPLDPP
Outline: as §1

ETS2 = target: T8, ETS2 (Homo sapiens, UniProt P15036 1-469); details: protein: recombinant; tags: N-terminal GST; dsDNA, one strand shown
T8 sequence: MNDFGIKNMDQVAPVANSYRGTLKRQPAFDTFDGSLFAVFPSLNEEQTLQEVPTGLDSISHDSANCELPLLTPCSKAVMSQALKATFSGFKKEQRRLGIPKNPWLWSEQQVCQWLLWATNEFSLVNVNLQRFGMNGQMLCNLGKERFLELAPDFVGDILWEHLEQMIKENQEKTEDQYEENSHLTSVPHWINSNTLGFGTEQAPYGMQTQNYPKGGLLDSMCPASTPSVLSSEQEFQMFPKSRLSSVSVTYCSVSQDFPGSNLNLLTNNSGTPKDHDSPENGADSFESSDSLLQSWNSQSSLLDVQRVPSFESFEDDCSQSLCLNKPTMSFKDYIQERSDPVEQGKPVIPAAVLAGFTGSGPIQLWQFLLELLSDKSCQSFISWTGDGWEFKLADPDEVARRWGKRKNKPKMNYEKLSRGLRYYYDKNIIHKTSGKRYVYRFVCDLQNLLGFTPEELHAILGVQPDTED
Outline: as §1

SPDEF = target: T9, SPDEF (Homo sapiens, UniProt O95238 1-335); details: protein: recombinant; tags: N-terminal GST; dsDNA, one strand shown
T9 sequence: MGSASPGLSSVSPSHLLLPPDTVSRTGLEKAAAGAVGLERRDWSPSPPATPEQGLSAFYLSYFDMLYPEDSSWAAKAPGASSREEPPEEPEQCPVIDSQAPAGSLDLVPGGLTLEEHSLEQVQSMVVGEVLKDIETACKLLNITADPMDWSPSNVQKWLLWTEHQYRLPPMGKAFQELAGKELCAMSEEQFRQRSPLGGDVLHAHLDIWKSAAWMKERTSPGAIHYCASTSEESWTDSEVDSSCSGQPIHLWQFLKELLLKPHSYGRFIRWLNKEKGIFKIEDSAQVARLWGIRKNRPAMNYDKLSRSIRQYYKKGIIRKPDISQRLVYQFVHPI
Outline: as §1

ETV7 = target: T10, ETV7 (Homo sapiens, UniProt Q9Y603 1-341); details: protein: recombinant; tags: N-terminal GST; dsDNA, one strand shown
T10 sequence: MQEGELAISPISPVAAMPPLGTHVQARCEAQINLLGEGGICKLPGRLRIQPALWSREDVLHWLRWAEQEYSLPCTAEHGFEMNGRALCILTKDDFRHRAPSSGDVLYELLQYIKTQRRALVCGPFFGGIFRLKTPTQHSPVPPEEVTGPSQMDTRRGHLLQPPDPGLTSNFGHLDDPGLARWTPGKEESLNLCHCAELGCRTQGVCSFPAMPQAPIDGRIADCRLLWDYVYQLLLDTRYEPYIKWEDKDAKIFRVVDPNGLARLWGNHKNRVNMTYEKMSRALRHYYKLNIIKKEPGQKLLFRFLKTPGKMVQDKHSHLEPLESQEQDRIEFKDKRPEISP
Outline: as §1

ELF5 = target: T11, ELF5 (Homo sapiens, UniProt Q9UKW6-2 1-255); details: protein: recombinant; tags: N-terminal GST; dsDNA, one strand shown
T11 sequence: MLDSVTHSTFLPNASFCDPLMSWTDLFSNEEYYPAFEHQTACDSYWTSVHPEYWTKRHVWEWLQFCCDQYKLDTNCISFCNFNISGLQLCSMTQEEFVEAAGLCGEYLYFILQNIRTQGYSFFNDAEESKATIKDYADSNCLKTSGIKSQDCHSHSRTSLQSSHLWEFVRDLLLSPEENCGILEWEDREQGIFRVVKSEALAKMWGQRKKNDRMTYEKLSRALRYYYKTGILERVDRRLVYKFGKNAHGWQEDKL
Outline: as §1

ETV3 = target: T12, ETV3 (Homo sapiens, UniProt P41162-2 1-143); details: protein: recombinant; tags: N-terminal GST; dsDNA, one strand shown
T12 sequence: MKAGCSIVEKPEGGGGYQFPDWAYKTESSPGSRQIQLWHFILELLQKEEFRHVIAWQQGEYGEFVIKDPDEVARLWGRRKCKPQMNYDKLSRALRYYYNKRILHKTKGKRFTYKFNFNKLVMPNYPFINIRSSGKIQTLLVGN
Outline: as §1

ETV6 = ETV6 (Homo sapiens, UniProt P41212 1-452); details: protein: recombinant; tags: N-terminal GST; dsDNA, one strand shown
Sequence of ETV6 (P41212 whole entry): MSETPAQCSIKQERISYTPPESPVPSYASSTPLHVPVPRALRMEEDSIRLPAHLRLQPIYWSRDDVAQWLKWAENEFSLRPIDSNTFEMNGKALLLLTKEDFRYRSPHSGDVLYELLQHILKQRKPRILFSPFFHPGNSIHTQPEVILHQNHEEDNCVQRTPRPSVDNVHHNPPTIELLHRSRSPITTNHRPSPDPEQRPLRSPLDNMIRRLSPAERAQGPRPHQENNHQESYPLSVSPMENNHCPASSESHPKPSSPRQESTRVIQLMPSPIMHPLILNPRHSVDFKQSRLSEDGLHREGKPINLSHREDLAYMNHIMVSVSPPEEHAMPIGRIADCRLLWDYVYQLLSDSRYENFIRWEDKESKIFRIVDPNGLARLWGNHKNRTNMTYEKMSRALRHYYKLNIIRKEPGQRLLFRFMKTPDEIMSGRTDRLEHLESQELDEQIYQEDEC
Outline: as §1

With TCTTTA the binding signal (FEV) was 1.22 fold enrichment (6-mer frequency, TF over GST control), the binding signal (ETV5) was 1.16 fold enrichment (6-mer frequency, TF over GST control) and the binding signal (HSF1) was 1.5 fold enrichment (6-mer frequency, TF over GST control). For the same sequence, the binding signal (SPIC) was 1.22 fold enrichment (6-mer frequency, TF over GST control), the binding signal (ELF4) was 1.21 fold enrichment (6-mer frequency, TF over GST control) and the binding signal (ELK4) was 1.3 fold enrichment (6-mer frequency, TF over GST control). The binding signal (ETV2) was 1.31 fold enrichment (6-mer frequency, TF over GST control), the binding signal (ELF3) was 1.36 fold enrichment (6-mer frequency, TF over GST control) and the binding signal (CRX) was 1.93 fold enrichment (6-mer frequency, TF over GST control). The binding signal (ETV1) was 1.25 fold enrichment (6-mer frequency, TF over GST control), the binding signal (ERF) was 1.1 fold enrichment (6-mer frequency, TF over GST control) and the binding signal (ETV3L) was 1.4 fold enrichment (6-mer frequency, TF over GST control). For the same sequence, the binding signal (ETS2) was 1.2 fold enrichment (6-mer frequency, TF over GST control), the binding signal (SPDEF) was 1.2 fold enrichment (6-mer frequency, TF over GST control) and the binding signal (ETV7) was 1.25 fold enrichment (6-mer frequency, TF over GST control). The binding signal (ELF5) was 1.19 fold enrichment (6-mer frequency, TF over GST control), the binding signal (ETV3) was 1.25 fold enrichment (6-mer frequency, TF over GST control) and the binding signal (ETV6) was 1.22 fold enrichment (6-mer frequency, TF over GST control).
